# Hits are enriched below; roughly 2.1% of the tested compounds scored in any of these assays.
# PfHsp90 yeast 2 – growth inhibition of yeast expressing Plasmodium Hsp90. S. cerevisiae expressing PfHsp90, BacTiter-Glo ATP, 48 h; yeast lacking PDR1 and PDR3 efflux regulators. 0.32% of 310,000 active. AID 504621. inhibition, % at 9.4 µM;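 active means every replicate shows inhibition above about 80%, whatever the replicate mean, limit read from the data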;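 further: 0% = DMSO neutral controls and 100% = 20 µM radicicol positive controls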
# NSD2 HMT inh – inhibitors of human histone methyltransferase NSD2. AID 743445. 0.54% of 310,000 active. NSD2 peptide methylation, AlphaScreen, 120 min. inhibition, % at 12.5 µM; in the data active means inhibition above about 50%
# SIRT5 inh – blocks human SIRT5 desuccinylation of peptide. Q9NXA8. Purified SirT5, succinyl-peptide AMC, trypsin-coupled fluorescence. inhibition, % at 15 µM. 1.1% of 330,000 active. AID 652115; in the data active means inhibition above about 15%
# CASP6 VEID inh – blocks human caspase-6 cleavage activity; purified caspase-6, Z-VEID-R110 cleavage fluorescence; inhibition, % at 12.5 µM; 0.53% of 350,000 active; AID 686996;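 active means mean inhibition across replicates at least about 35%, with every replicate also reaching that limit, limit read from the data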;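 further: 0% = median of neutral control wells and 100% = no fluorescence left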
# ARNT-TACC3 inh – disrupts binding between human ARNT and TACC3; Q9Y6A5; AlphaScreen His-ARNT PAS-B/GST-TACC3 binding, luminescence; TACC3 fragment carries E629A point mutation; inhibition, % at 9.99 µM; 0.66% of 390,000 active;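 active means mean inhibition of replicates at least 50% and at least half of replicates each reaching 50%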;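 further: 0% = complete ARNT plus TACC3 wells and 100% = ARNT alone without TACC3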
# The depositor's hits bear a star; . = no result given; + = active, no number; ! = not confirmed by another sample.
SMILES,PfHsp90 yeast 2,NSD2 HMT inh,SIRT5 inh,CASP6 VEID inh,ARNT-TACC3 inh
C[C@H]1CN([C@@H](C)CO)C(=O)c2cc(NC(=O)Nc3ccc4c(c3)OCO4)ccc2O[C@H]1CN(C)C(=O)Nc1ccc2c(c1)OCO2,.,.,16*,-4,10
CCOC(=O)c1cnc(-n2nc(C)cc2C)nc1NC,.,-2,.,.,48*
CCOc1cc(/C=C2\C(=N)N3N=C(S(C)(=O)=O)SC3=NC2=O)ccc1OCCOc1cccc(OC)c1,-5,2,17*,45*,-29
Cc1noc(C)c1S(=O)(=O)Nc1cccc2c1O[C@@H](CN(C)C(=O)NC(C)C)[C@@H](C)CN([C@@H](C)CO)C2=O,.,.,0,2,0
C[C@H](CO)N1C[C@H](C)[C@H](CN(C)C(=O)c2ccccc2F)Oc2ncc(Br)cc2C1=O,.,.,26*!,1,1
C[C@@H]1CN([C@H](C)CO)C(=O)Cc2cc(NC(=O)Nc3ccc4c(c3)OCO4)ccc2O[C@H]1CN(C)CC1CCCCC1,.,.,17*,-3,12
CC(C)NC(=O)N(C)C[C@H]1OCCCC[C@@H](C)Oc2ccc(NC(=O)CCC(F)(F)F)cc2C(=O)N([C@@H](C)CO)C[C@H]1C,.,.,0,1,-4
COCC(=O)N(C)C[C@H]1Oc2cc(C3=CCCC3)ccc2S(=O)(=O)N([C@@H](C)CO)C[C@H]1C,.,.,-3,.,.
CC1Cc2ccccc2N1CC(=O)Nc1ccc(S(=O)(=O)N(C)C)cc1 (centres undefined),-16,-1,-3,-1,1
CCN(CC(=O)Nc1ccccc1C(F)(F)F)C(=O)c1ccc2c(=O)n3c(nc2c1)CCC3,8,.,22*,-128,3
CC(=O)[C@H]1[C@@H]2C(=O)N(c3cccc(Cl)c3)C(=O)[C@@H]2[C@H]2c3ccccc3C=CN21,25,.,.,.,24*
C[C@@H]1CCCCO[C@@H](CN(C)Cc2ccc(Cl)c(Cl)c2)[C@@H](C)CN([C@H](C)CO)C(=O)c2cc(NC(=O)c3ccncc3)ccc2O1,.,.,15*,0,4
COCCN1C=C2C(=O)C(C)(OC(=O)CCc3ccccc3)C(=O)C=C2C=C1c1ccc(C#N)cc1 (centres undefined),3,.,.,7,+
NNC(=O)CN1CCN(c2ncc(C(F)(F)F)cc2Cl)CC1,23,-4,-3,-4,-3
CCCC#Cc1cnc2c(c1)C(=O)N([C@@H](C)CO)C[C@@H](C)[C@H](CN(C)S(=O)(=O)c1cccc(OC)c1)O2,.,.,29*,-1,5
O=C(O)c1ccc(OCC(O)Cn2c3ccccc3c3ccccc32)cc1 (centres undefined),-7,-2,24*,2,0
Cc1nc2ccccc2n1CC(=O)N/N=C\c1ccccn1,.,-1,.,.,40*
COc1ccc(Cc2c(-c3cccc(Cl)c3)nc3ccc(C)cn23)c(C)c1,.,.,22*,0,.
CC1(CC(=O)N/N=C/c2cc(Br)c(O)cc2O)OCCO1,18,5,.,.,75*
O=C(O)/C(=C\c1ccc(Cl)c([N+](=O)[O-])c1)c1ccc(S(=O)(=O)N2CCCCC2)s1,-47,7,2,31,19
O=C1C(Cl)=C(NCCCN2CCOCC2)C(=O)c2ccccc21,-20,9,.,19,15
CCCOC(=O)c1ccc(Oc2cn[nH]c2-c2ccc(OCC)cc2O)cc1,98*,-1,.,.,-5
CCNc1nc(NCC)nc(C(=O)Nc2ccccc2)n1,-1,5,.,.,96*
COc1ccc(NC(=O)N(C)C[C@@H]2Oc3ccc(NS(=O)(=O)c4cn(C)cn4)cc3C(=O)N([C@@H](C)CO)C[C@H]2C)cc1,.,.,4,0,1
Oc1c(C(Nc2cccc(C(F)(F)F)c2)c2cccnc2)ccc2cccnc12 (centres undefined),11,-1,.,.,21
SMILES,PfHsp90 yeast 2,NSD2 HMT inh,SIRT5 inh,CASP6 VEID inh,ARNT-TACC3 inh
Cc1cc2nc(/C(C#N)=C\c3ccc(-c4ccccc4C(=O)O)o3)[nH]c2cc1C,-12,-2,1,7,27
Cc1cc(C)n(-c2nc(NCC(C)O)c3c4c(sc3n2)CCCC4)n1 (centres undefined),-5,0,.,.,-2
C[C@@H]1CN([C@@H](C)CO)C(=O)c2cc(N(C)C)ccc2O[C@@H](C)CCCCO[C@@H]1CN(C)C(=O)Nc1ccccc1,.,.,16*,4,4
O=C(Nc1nccs1)[C@@H]1[C@@H](CO)[C@@H]2Cn3c(cccc3=O)[C@H]1N2C(=O)C1CCCCC1,.,.,0,-1,.
C/C=C(/C)C(=O)O[C@@H]1[C@H](OC(=O)C=C(C)C)c2c(ccc3ccc(=O)oc23)OC1(C)C,11,.,-8,-2,-5
COc1cc2c(cc1OC)C(=O)N1[C@H]3c4ccccc4OC[C@@H]3[C@H](c3ccccc3)[C@]1(C)C(=O)N2,86*,.,.,.,2
CCCCNC1=CC(=O)C(NCCCC)=CC1=O,.,8,8,1,10
CN1CCN(NC(=O)NC2CCCCC2)CC1,-4,1,3,41*,-4
CCCCCC/C(C)=C1/SC(=S)NC1=O,-37,9,.,.,3
Cc1ccc(S(=O)(=O)Nc2ccc3c(c2)C(=O)N([C@@H](C)CO)C[C@H](C)[C@@H](CN(C)C(=O)Nc2ccc(C(F)(F)F)cc2)OCCCC[C@H](C)O3)cc1,.,.,17*,1,-4
C[C@@H]1CN([C@H](C)CO)C(=O)c2cc(NS(=O)(=O)c3ccccc3)ccc2O[C@@H]1CN(C)Cc1ccc(-c2ccccc2)cc1,.,.,15*,-1,2
CC(C)(C)NC(=O)C(c1ccncc1)N(C(=O)c1csnn1)C1CC1 (centres undefined),6,1,.,.,-5
O=C(Cc1ccccn1)NCC[C@H]1CC[C@@H](NC(=O)Nc2ccc(Cl)cc2)[C@@H](CO)O1,.,.,3,-2,-10
O=C(c1ccc(Cl)cc1)N1CCN(c2ccc(F)cc2)CC1,102*,2,.,.,-1
O=S(=O)(N[C@H]1CC[C@H](CCn2cc(C3CC3)nn2)O[C@H]1CO)c1ccc(Cl)cc1,.,.,-2,2,.
C[C@H](CO)N1C[C@H](C)[C@@H](CN(C)C(=O)c2ccc3c(c2)OCO3)Oc2cc(/C=C/c3ccccc3)ccc2S1(=O)=O,.,.,16*,2,-1
C[C@@H]1CCCCO[C@H](CN(C)Cc2ccc(C(F)(F)F)cc2)[C@H](C)CN([C@@H](C)CO)C(=O)c2cc(NS(=O)(=O)c3ccccc3)ccc2O1,.,.,5,-3,4

# Screens (PubChem BioAssay)
